IL-2 act – qHTS of IL-2 Activators; activation, % (series mostly up to about 46 µM); hit rate 0.065% among 360,000; IL-2 activation reporter assay, cell-based qHTS; stimulated with anti-CD3/CD4/CD28 beads; in transgenic mouse T cells; AID 652025, 2013; in the data active = activation above about 50%; inconclusive = mostly about 30% to 49%; note: 0% is about no effect
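Quantitative HTS in unstimulated transgenic mouse T cells, with memory T cells as non-tolerant control and PMA/ionomycin as tolerance-bypass control. Compound pretreatment lasted 60 minutes before 18 h bead stimulation; EGFP/DsRed fluorescence read.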
Vif-A3G inh – qHTS for Inhibitors of Vif-A3G Interactions: qHTS; HeLa A3G-eYFP + Vif (tagged APOBEC3G with the HIV-1 protein that degrades it), YFP fluorescence, overnight; Potency, µM (doses to about 46.1 µM), without a hit: at the highest dose activity, negative = active, usual class: inhibitors; DNA dC->dU-editing enzyme APOBEC-3G (Homo sapiens), Q9HC16; hit rate 0.076% among 410,000; note: potency is the fitted concentration of half-maximal effect; % is set by controls: 0 for no effect and ±100 for the full control effect; nearly all actives have a fitted effect of over 60% in size
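HeLa cells stably expressing Vif and C-terminally eYFP-tagged A3G, seeded overnight at 37 deg C, then exposed to compound by pintool overnight at 37 deg C. Rise in yellow fluorescence (Ex 488/Em 500-530, Acumen) marks blocked Vif-driven A3G degradation.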
PKM2 activator – qHTS Assay for Activators of Human Muscle isoform 2 Pyruvate Kinase. hit rate 0.34% among 260,000. AID 1631, 2009. purified PKM2, Kinase-Glo ATP luminescence, activation; response scale: 0% is enzyme alone, no compound. Potency, µM (doses to about 57.5 µM), for inactives: at the top dose activation, hits mostly activators. Pyruvate kinase PKM (Homo sapiens), P14618; note: potency is the fitted concentration of half-maximal effect; % is set by controls: 0 for no effect and ±100 for the full control effect; nearly all actives have a fitted effect of over 55% in size
Target sequence (P14618 whole entry, looked up, canonical isoform): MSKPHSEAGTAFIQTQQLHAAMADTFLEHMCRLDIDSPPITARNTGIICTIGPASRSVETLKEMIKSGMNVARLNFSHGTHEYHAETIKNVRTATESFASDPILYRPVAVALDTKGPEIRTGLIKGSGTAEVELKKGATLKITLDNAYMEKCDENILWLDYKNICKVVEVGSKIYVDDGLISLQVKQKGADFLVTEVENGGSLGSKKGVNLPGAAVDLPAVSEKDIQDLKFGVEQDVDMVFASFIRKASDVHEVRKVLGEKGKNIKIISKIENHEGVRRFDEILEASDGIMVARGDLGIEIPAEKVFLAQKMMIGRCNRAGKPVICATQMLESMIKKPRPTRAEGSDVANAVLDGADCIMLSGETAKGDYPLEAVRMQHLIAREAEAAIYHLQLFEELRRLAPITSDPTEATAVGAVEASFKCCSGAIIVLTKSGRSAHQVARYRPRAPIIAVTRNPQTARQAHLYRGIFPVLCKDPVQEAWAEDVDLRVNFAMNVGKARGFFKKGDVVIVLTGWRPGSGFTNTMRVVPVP
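Purified hPK-M2 (>95%) run at intermediate activity with 0.1 mM ADP and 0.5 mM PEP in 50 mM imidazole pH 7.2, KCl, MgCl2; 1 h room temperature. ATP formed read by Kinase-Glo luminescence; normalized to uninhibited and no-enzyme controls.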
Vif-A3F inh – qHTS for Inhibitors of Vif-A3F Interactions: qHTS. hit rate 0.2% among 390,000. HeLa A3F-eYFP + Vif (tagged APOBEC3F with the HIV-1 protein that degrades it), YFP fluorescence increase. Potency, µM (doses to about 46.1 µM), for inactives: at the top dose activity, negative = active; note: potency is the fitted concentration of half-maximal effect; % of control where 0% means no effect; nearly all actives have a fitted effect of over 65% in size
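HeLa cells stably expressing Vif plus C-terminally eYFP-tagged A3F were seeded, incubated overnight at 37 deg C, dosed with compound, incubated overnight again at 37 deg C. Yellow fluorescence (Ex 488/Em 500-530) reported blocked Vif-mediated A3F-eYFP degradation.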
* hit, by the source's call; ? = inconclusive; . = no result shown. Only some compounds are listed: those with a hit (about 0.53% of all), similar ones and a draw of the others. Unless noted, calls come from the whole dose curve; as a rule, active = well fitted curve in the direction sought with a large enough effect; inconclusive = small, poorly fitted or top-dose-only effect, or another doubt; inactive = no such curve, though single readings can be large; an effect the other way counts as inactive or inconclusive.

SMILES	IL-2 act	Vif-A3G inh	PKM2 activator	Vif-A3F inh
COC1=C(OC)C(=O)C(Sc2ccc3ccccc3c2)=CC1=O	-6.3	?	.	25.1µM*
CC(=O)c1cccc(-c2ccnc3c2CC(C(=O)NCc2ccco2)O3)c1 (stereo unspecified)	-0.2	0.891µM*	.	.
CCOc1ccc(NC(=O)CSc2nc(-c3cccs3)cc(C(F)(F)F)c2C#N)cc1	.	0.2%	.	0.4%
CCOc1cc(/C=C2/NC(=O)N(CC(=O)OC)C2=O)ccc1OC	1.0	-6.4%	1.4%	-11.0%
COc1ccc(-c2noc(-c3ccc(NCc4ccc(C)cc4)c([N+](=O)[O-])c3)n2)cc1OC	.	0.9%	.	5.5%
CCc1ccc(-n2c(=O)c3c4c(sc3n(Cc3ccccc3C#N)c2=O)CCC4)cc1	.	-0.3%	.	-4.3%
CC[C@]1(O)C[C@H]2CN(CCc3c([nH]c4ccccc34)[C@@](C(=O)OC)(c3cc4c(cc3OC)N(C=O)[C@H]3[C@@](O)(C(=O)OC)[C@H](OC(C)=O)[C@]5(CC)C=CCN6CC[C@]43[C@@H]65)C2)C1	.	-42.6%	.	.
O=C(CN1CCOCC1)Nc1ncc(Cc2ccccc2Cl)s1	-0.5	0.0%	-24.3%	1.1%
CC(OC(=O)c1cccc(O)c1)C(=O)N(C)Cc1ccccc1 (stereo unspecified)	-0.7	-7.4%	.	-7.4%
COc1ccc(CN2CCN(C(=O)c3ccc(S(=O)(=O)NCc4ccco4)cc3)CC2)cc1	-3.4	2.3%	.	-13.6%
COc1ccccc1C=Cc1ccnc2ccccc12	-1.1	-7.5%	.	0.3%
CCN(CC)C(=O)Cn1c(C)c(/C=C/c2cc[n+](C)cc2)c2ccccc21	114.7*	7.94µM*	0.0%	?
O=C(CCl)N1CCN(S(=O)(=O)c2ccc3ccccc3c2)CC1	-0.3	-11.2%	12.6µM*	10.1%
CC(=O)CCc1oc2c([N+](=O)[O-])cccc2c1-c1ccc(C)o1	-0.8	-6.3%	10µM*	1.0%
CCOC(=O)/C=c1\s/c(=C\c2c(OC)ccc3ccccc23)c(=O)n1CC(=O)NCC1CCCO1 (stereo unspecified)	-0.9	10µM*	-0.1%	25.1µM*
Cn1nnc2c(NCc3ccccc3Cl)ncnc21	.	-1.6%	.	-3.6%
CN(c1ccc(C(=O)NCc2ccc3c(c2)OCO3)cc1)S(=O)(=O)c1ccccc1	7.6	-7.4%	15.8µM*	3.1%
CCN1C(=O)c2cccc3c(S(=O)(=O)Nc4ncccc4C)ccc1c23	-2.3	-5.6%	11.2µM*	0.7%
COc1ccccc1CNc1ncnc2c1nnn2Cc1ccccc1	-0.8	0.9%	20µM*	0.4%
COc1ccc(COC(=O)N/C=C/c2ccco2)cc1	-0.7	1.5%	26.6%	-13.8%
COc1cc(NC(=O)NCCn2nnc3cc(S(=O)(=O)N(C)C)ccc32)cc(OC)c1	.	2.7%	.	-1.9%
CCOc1cc(/C=C/C(=O)c2ccc(OC)c(CN3CCOCC3)c2)cc(Br)c1O	4.7	?	.	25.1µM*
CN1CCN(C(=O)c2ccc3c(c2)N(Cc2c(F)cccc2Cl)C(=O)c2ccccc2S3)CC1	.	1.0%	.	2.9%
CCN(CC)C1=CC2=CC(=C(C#N)C#N)CCC2CC1 (stereo unspecified)	102.3*	7.4%	6.1%	?
COCCNC(=O)c1ccccc1NC(=O)c1nsc2ccccc12	.	-2.9%	.	-0.2%
SMILES	IL-2 act	Vif-A3G inh	PKM2 activator	Vif-A3F inh
CN(C)CCCN(C(=O)/C=C/c1cccs1)c1nc2ccc(F)cc2s1	-1.8	?	-6.1%	11.2µM*
COc1ccc(-c2oc3ncn4nc(COc5cccc(C)c5C)nc4c3c2-c2ccc(OC)cc2)cc1	.	-3.8%	.	1.7%
Brc1ccc2nc(CSc3ncn[nH]3)cn2c1	-0.1	6.0%	20µM*	-0.5%
N#C/C(=C\c1cccc(Cl)c1)C(=O)c1ccccc1	-1.6	-4.4%	20µM*	1.5%
N#Cc1c(C(F)(F)F)cc(-c2cccs2)nc1SCC(=O)Nc1cccc(C(F)(F)F)c1	.	?	.	10µM*
Cc1cc2c(cc1S(=O)(=O)N(C)c1ccccc1)n(C)c(=O)n2C	-0.5	2.1%	12.6µM*	4.7%
Cc1cc(C)c(NC(=O)CSc2nc(C)cc(C)c2C#N)c(C)c1	.	-0.6%	.	1.2%
Cc1ccc(NS(=O)(=O)c2ccc3c(c2)n(C)c(=O)n3C)cc1C	-0.6	-11.2%	1.58µM*	-4.4%
